Values joined by “and” are separate entries in the source; they are usually repeats but may differ in a detail not shown here. Identical values can stand only once. Results filed as inconclusive are left out. Where a structure was tested more than once in an assay, its records may differ in their call. Active and inactive are the calls of the source. Unless noted, calls follow the shape of the dose curve; as a rule, active = well fitted curve in the direction sought with a large enough effect in the repeat runs; inconclusive = weak or mixed curves; inactive = no such curve, though single readings can be large; an effect the other way counts as inactive or inconclusive.
Experiments:
[1] = qHTS assay to identify small molecule antagonists of the constitutive androstane receptor (CAR) signaling pathway - cell viability counter screen (AID 1224837); also: nearly all actives have a fitted effect of over 45% in size
How it was run: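 To flag cytotoxic false antagonists, HepG2 hCAR/CYP2B6-2.2kb cells were treated 23 hr with 15-concentration compound series and 50 nM CITCO at 37 C/5% CO2; CellTiter-Fluor fluorescence was the measured end point.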

[2] = target: Nuclear receptor subfamily 1 group I member 3 (Homo sapiens) (UniProt Q14994); assay: qHTS assay to identify small molecule agonists of the constitutive androstane receptor (CAR) signaling pathway (AID 1224839); also: nearly all actives have a fitted effect of over 15% in size; also: potency is read from the fitted curve at half-maximal effect;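 as to activation: HepG2 cells stably carrying human CAR and a CYP2B6 luciferase reporter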
Chain of Nuclear receptor subfamily 1 group I member 3 (Homo sapiens) (Q14994 whole entry, looked up): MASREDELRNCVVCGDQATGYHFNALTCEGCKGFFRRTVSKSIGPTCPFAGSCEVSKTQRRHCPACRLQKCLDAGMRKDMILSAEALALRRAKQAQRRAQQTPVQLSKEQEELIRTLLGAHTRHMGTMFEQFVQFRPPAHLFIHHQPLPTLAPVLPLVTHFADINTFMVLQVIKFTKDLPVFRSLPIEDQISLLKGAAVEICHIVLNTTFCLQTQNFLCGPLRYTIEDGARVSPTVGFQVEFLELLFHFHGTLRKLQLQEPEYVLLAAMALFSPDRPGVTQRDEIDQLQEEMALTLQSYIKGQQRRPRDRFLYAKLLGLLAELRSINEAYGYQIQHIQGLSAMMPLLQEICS
How it was run: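 In this screen, CAR-driven CYP2B6 promoter activity is measured by luminescence in HepG2-CYP2B6-hCAR cells after 24 h with test compounds and 0.75 uM PK11195 (final concentration).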

[3] = target: Thyrotropin receptor (Homo sapiens) (UniProt P16473); assay: qHTS assay to identify small molecule agonists of the thyroid stimulating hormone receptor (TSHR) signaling pathway (AID 1224843; calls by dose curve; also: nearly all actives have a fitted effect of over 45% in size)
Chain of Thyrotropin receptor (Homo sapiens) (P16473 whole entry, looked up): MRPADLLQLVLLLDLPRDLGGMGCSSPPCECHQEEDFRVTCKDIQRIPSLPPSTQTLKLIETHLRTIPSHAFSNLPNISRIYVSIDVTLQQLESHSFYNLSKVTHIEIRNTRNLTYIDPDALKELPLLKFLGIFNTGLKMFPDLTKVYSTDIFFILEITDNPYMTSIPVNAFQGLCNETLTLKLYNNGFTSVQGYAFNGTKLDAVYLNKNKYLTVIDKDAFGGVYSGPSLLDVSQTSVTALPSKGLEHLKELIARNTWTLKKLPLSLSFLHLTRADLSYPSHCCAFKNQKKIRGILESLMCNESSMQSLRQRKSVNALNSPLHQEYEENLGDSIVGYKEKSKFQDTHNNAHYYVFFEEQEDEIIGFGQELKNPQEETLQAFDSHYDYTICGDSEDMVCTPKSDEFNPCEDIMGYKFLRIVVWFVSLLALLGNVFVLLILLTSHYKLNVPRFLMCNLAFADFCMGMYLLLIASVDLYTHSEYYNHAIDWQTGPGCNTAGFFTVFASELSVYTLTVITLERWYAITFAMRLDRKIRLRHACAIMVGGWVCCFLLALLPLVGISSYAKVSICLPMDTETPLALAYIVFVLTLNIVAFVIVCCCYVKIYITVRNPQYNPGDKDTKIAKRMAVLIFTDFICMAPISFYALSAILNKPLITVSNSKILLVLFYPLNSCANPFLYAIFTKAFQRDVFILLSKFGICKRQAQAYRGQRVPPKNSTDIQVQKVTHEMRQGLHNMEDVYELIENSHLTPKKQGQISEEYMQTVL
How it was run: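 HEK293/TSHR, 800 cells/well; cpd 30 min RT; add cAMP-d2 + anti-cAMP-cryptate, 1 h RT; fluorescence read on plate reader. 15-pt titration, n=3.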

[4] = qHTS assay to identify small molecule agonists of the hypoxia (HIF-1) signaling pathway (AID 1224846; active = well fitted activation curve with a large enough effect in the signal ratio in the repeat runs, not every such curve was filed as active; the % refers to the signal ratio)
How it was run: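 Reporter induction in HRE-bla ME-180 cells is taken as agonism: cells sit 5 hrs after plating, receive compounds or DMSO only, incubate 17 hrs at 37C under 5% CO2, and are loaded with CCF4-AM for beta-lactamase FRET measurement.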

[5] = qHTS RealTime-Glo MT Cell Viability Assay in HEK293 cells - 32 hour (AID 1224868); also: top concentration of the series differs between compounds; nearly all actives have a fitted effect of over 50% in size
How it was run: (§1)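 Homogeneous bioluminescent viability format in HEK293 cells (600 cells/well). Following 5 h at 37 C/5% CO2, 23 nL compound was pintooled; the signal was measured repeatedly during 40 h incubation.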

[6] = A CellTox Green Cytotoxicity Assay to monitor cytotoxicity in HEK293 cells - 0 hour (AID 1224869); also: nearly all actives have a fitted effect of over 50% in size
How it was run: (§2)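 Tox21 screen in HEK293: membrane-impermeant cyanine dye fluoresces on binding dead-cell DNA; compound pinned 5 h post-seeding, plates held at 37 C, signal read repeatedly through 40 h.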

[7] = qHTS RealTime-Glo MT Cell Viability Assay in HepG2 cells - 40 hour (AID 1224870); also: nearly all actives have a fitted effect of over 50% in size
How it was run: (§3)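 HepG2 cells (600/well) mixed with RealTime-Glo MT reagent, settled 5 h at 37 C/5% CO2 before compound addition. Nonlytic NanoLuc luminescence from viable-cell prosubstrate reduction read repeatedly during 40 h treatment at 37 C.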

[8] = A CellTox Green Cytotoxicity Assay to monitor cytotoxicity in HEK293 cells - 40 hour (AID 1224871); also: nearly all actives have a fitted effect of over 45% in size; also: potency is read from the fitted curve at half-maximal effect
How it was run: as §2

[9] = qHTS RealTime-Glo MT Cell Viability Assay in HEK293 cells - 16 hour (AID 1224872); also: top concentration of the series differs between compounds; nearly all actives have a fitted effect of over 50% in size
How it was run: as §1

[10] = qHTS assay to identify small molecule antagonists of the estrogen related receptor signaling pathway with the pleiotropic PPARgamma coactivator (PGC) from Tox21 10K library - cell viability counter screen (AID 1224840; active = well fitted cell-killing curve with a large enough effect in the repeat runs, not every such curve was filed as active; also: nearly all actives have a fitted effect of over 40% in size)
How it was run: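 Seeded PGC/ERR cells (2,000/well, 6 h, 37 C/5% CO2) get compound by pin tool; 17.5 h incubation at 37 C; CellTiter-Fluor added, 30 min, fluorescence measured.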

[11] = qHTS assay to identify small molecule agonists of the estrogen related receptor signaling pathway with the pleiotropic PPARgamma coactivator (PGC) from Tox21 10K library (AID 1224842); also: nearly all actives have a fitted effect of over 15% in size
How it was run: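 PGC/ERR reporter cell line, 2,000 cells per well, incubated 6 h at 37 C before 23 nL compound in DMSO was added. After 18 h at 37 C, One-Glo luminescence read following 30 min at room temperature.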

[12] = qHTS assay to identify small molecule agonists of the hypoxia (HIF-1) signaling pathway - cell viability counter screen (AID 1224844; calls by dose curve; also: nearly all actives have a fitted effect of over 50% in size; also: potency is read from the fitted curve at half-maximal effect)
How it was run: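 HRE-bla ME-180; 0.5% dFBS; cpd 17 h, 37C, 5% CO2; CellTiter-Glo lum., 30 min RT, post-FRET read, same wells.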

[13] = qHTS assay to identify small molecule agonists of H2AX (AID 1224845; active = well fitted activation curve with a large enough effect in the signal ratio in the repeat runs, not every such curve was filed as active; the % refers to the signal ratio; also: potency is read from the fitted curve at half-maximal effect)
How it was run: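 Wild-type CHO-K1 cells, plated overnight, exposed 3hr at 37C to 15 concentrations (0.76% DMSO final). Lysed, then HTRF anti-pH2AX (S139) cryptate and anti-H2AX-d2 antibodies, 24 hr room temperature; 665/620 nm emission read.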

[14] = qHTS assay to identify small molecule agonists of H2AX - cell viability counter screen (AID 1224847; calls by dose curve; also: nearly all actives have a fitted effect of over 30% in size; also: potency is read from the fitted curve at half-maximal effect; as to activity change, negative = cytotoxicity: top concentration of the series differs between compounds)
How it was run: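 Read-out: CellTiter-Glo luminescence, 30 min RT. Cells: wild-type CHO-K1, 1000/well, 10% FBS, plated overnight at 37C. Treatment: 15 concentrations, 3 hr, 37C, 0.76% DMSO.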

[15] = qHTS assay to identify small molecule antagonists of the estrogen related receptor (ERR) signaling pathway from Tox21 library (AID 1224848); also: nearly all actives have a fitted effect of over 50% in size; also: potency is read from the fitted curve at half-maximal effect
How it was run: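 Compounds dissolved in DMSO are pin-transferred onto ERR reporter cells (2,000 per well) that have settled for 6 h at 37 C. Plates then incubate 18 h at 37 C before ONE-Glo luciferase reagent and a luminescence read 30 min later.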

[16] = qHTS assay to identify small molecule agonists of the estrogen related receptor (ERR) signaling pathway from Tox21 library (AID 1224849; calls by dose curve; also: nearly all actives have a fitted effect of over 15% in size); settings: ERR reporter cell line, ONE-Glo luciferase, 18 h
How it was run: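 Tox21 compounds tested for ERR agonism in an NTP reporter cell line: 18 h treatment at 37 C, then ONE-Glo luminescence.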

[17] = qHTS RealTime-Glo MT Cell Viability Assay in HepG2 cells - 24 hour (AID 1224867); also: nearly all actives have a fitted effect of over 50% in size
How it was run: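 Cell number in HepG2 cultures estimated from NanoLuc luminescence generated by metabolic reduction of a prosubstrate by living cells. The homogeneous, nonlytic format allowed repeated reads at 0, 8, 16, 24, 32 and 40 h of compound exposure.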

[18] = qHTS RealTime-Glo MT Cell Viability Assay in HepG2 cells - 8 hour (AID 1224873); also: nearly all actives have a fitted effect of over 55% in size
How it was run: as §3

[19] = qHTS assay to identify small molecule antagonists of the estrogen related receptor signaling pathway with the pleiotropic PPARgamma coactivator (PGC) from Tox21 10K library (AID 1224841; call rule not given here; also: potency is read from the fitted curve at half-maximal effect)
How it was run: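 Test chemicals dissolved in DMSO were applied to pre-incubated (6 h) PGC/ERR cells at 2,000 cells/well for an 18 h, 37 C treatment; reporter luminescence was then read using One-Glo.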

[20] = at 92.4 µM (top of the series) unless noted
% is scaled to controls: 0 for no effect and ±100 for the full control effect.

Cc1occc1SSc1ccoc1C
inactive: Potency [1] | Potency [2] | Potency [3] | outcome [4] | Potency [5] | Potency [6] | Potency [7] | Potency [9]
active: Potency [8] 54.9 µM

CCc1c(Br)c(Br)c(Br)c(Br)c1Br
inactive: Potency [1] | Potency [10] | Potency [11] | Potency [12] | Potency [13] | outcome [4] | Potency [14] | Potency [15] | activity change, positive = activation [16, 20] -5.33% | Potency [17] | Potency [5] | Potency [7] | Potency [8] | Potency [18]

CC[N+](CC)(CC)Cc1ccccc1
inactive: Potency [1] | Potency [2] | Potency [11] | Potency [13] | outcome [4] | Potency [14] | Potency [15] | activity change, positive = activation [16, 20] -4.7% | Potency [17] | Potency [5] | Potency [6] | Potency [8] | Potency [9] | Potency [18]

C=C/C=C/C=C/CCCCC
inactive: activity change, negative = cytotoxicity [1] -1.33% [at 19 µM] | viability change, negative = cytotoxic [10] -9.87% [at 19 µM] | activation [11] 0.0738% [at 19 µM] | activation [3] -9.38% [at 19 µM] | activity change, negative = cytotoxicity [12] -12% [at 15.8 µM] | activation (H2AX phosphorylation) [13] 0.418% [at 31.6 µM] | activation [4] 0.434% [at 15.8 µM] | activity change, negative = cytotoxicity [14] -1.43% [at 31.6 µM] | activity, negative = inhibition [15] 3.04% [at 19 µM] | activity change, negative = cytotoxicity [17] -0.964% [at 15.8 µM] | activity change, negative = cytotoxic [5] 0.818% [at 15.8 µM] | cytotoxicity [6] -0.619% [at 15.8 µM] | activity change, negative = cytotoxic [7] 24.6% [at 15.8 µM] | cytotoxicity increase [8] 10.9% [at 15.8 µM] | activity change, negative = cytotoxicity [9] 13.8% [at 15.8 µM]

C#CC(O)CCC (stereo not drawn)
inactive: Potency [1] | Potency [2] | Potency [19] | Potency [11] | Potency [3] | Potency [13] | outcome [4] | Potency [14] | Potency [15] | activity change, positive = activation [16, 20] 6.08% | Potency [17] | Potency [5] | Potency [6] | Potency [7] | Potency [8] | Potency [9] | Potency [18]

CN(Cc1cc(Br)cc(Br)c1N)C1CCCCC1
inactive: Potency [1] | Potency [10] | Potency [19] | Potency [11] | Potency [15] | activity change, positive = activation [16, 20] -11.1% [at 42.5 µM] | Potency [17] | Potency [6] | Potency [7] | Potency [18]

C=C(c1ccc(C(=O)O)cc1)c1cc2c(cc1C)C(C)(C)CCC2(C)C
38.6 µM (active) and inactive: Potency [2]
30.9 µM (active) and inactive: Potency [8]
101 µM (active) and inactive: Potency [14]
active: Potency [19] 21.7 µM | Potency [12] 15.5 µM and 16.9 µM | Potency [13] 89.8 µM | Potency [15] 21.7 µM and 23.7 µM
inactive: Potency [1] | Potency [11] | activity change, positive = activation ([16]; at 42.5 µM (top of the series)) -34.6% | activity change, positive = activation ([16]; at 92.4 µM (top of the series)) -63.5% | Potency [17] | Potency [5] | Potency [6] | Potency [7] | Potency [9] | Potency [18]

O=S(=O)(O)c1cc(S(=O)(=O)O)c2ccc3c(S(=O)(=O)O)cc(S(=O)(=O)O)c4ccc1c2c43
inactive: activity change, negative = cytotoxicity [1] 0.0028% [at 19 µM] | viability change, negative = cytotoxic [10] 1.08% [at 19 µM] | activity, negative = inhibition [19] 13.5% [at 19 µM] | activation [11] 0.18% [at 19 µM] | activation [3] -6.64% [at 19 µM] | activity change, negative = cytotoxicity [12] 1.23% [at 15.8 µM] | activation [4] -0.0206% [at 15.8 µM] | activity change, negative = cytotoxicity [14] 4.65% [at 31.6 µM] | activity, negative = inhibition [15] 17.9% [at 19 µM] | activity change, positive = activation [16, 20] 9.26% [at 19 µM] | activity change, negative = cytotoxicity [17] 3.52% [at 15.8 µM] | activity change, negative = cytotoxic [5] 2.34% [at 15.8 µM] | cytotoxicity [6] -7.26% [at 15.8 µM] | activity change, negative = cytotoxic [7] 8.14% [at 15.8 µM] | cytotoxicity increase [8] -6.93% [at 15.8 µM] | activity change, negative = cytotoxicity [9] 1.53% [at 15.8 µM] | viability change, negative = cytotoxic [18] 0.921% [at 15.8 µM]

Source: PubChem BioAssay (Tox21)
